Measured values published in PubChem BioAssay AID1956 (SRMLSC, 2009).
Out of some 220,000 compounds screened, about 10 (0.005%) were called active. No stated cut-off is given here; in the data, active means maximum fold increase above about 1.5; inconclusive means no clear call, values can overlap the other calls; inactive means below that; tested in PC3 cells. Not all results are given here.

Assay: enhancers of HSV replication in host cells, fold increase, host cell viability (AID 1956)
Conditions: HSV replication augmentation in cells; fold increase: measured here: primary screen fold increase 10 uM, at 10 µM, stronger effect = higher value; maximum fold increase: at 0.098 µM, stronger effect = higher value; viability: measured here: host cell viability series, at 25 µM, stronger effect = lower value

| Compound | fold increase | outcome |
| --- | --- | --- |
| O=c1[nH]snc1-c1c(Cl)cccc1Cl | 0.9 | inactive |
| C[C@@H](NC(=O)OC(C)(C)C)c1nnc(S(=O)(=O)Cc2ccccc2)o1 | 0.98 | inactive |
| OCC[C@H]1C[C@H](O)[C@@H](O)[C@]2(CCCCO2)O1 | 0.79 | inactive |
| CCCCCCCCCCCCN1[C@@H](CC(C)=O)c2cc(F)cc(F)c2S1(=O)=O | 0.93 | inactive |
| COc1ccc(CN2[C@@H](CC(=O)O)c3cc(F)ccc3S2(=O)=O)cc1 | 0.82 | inactive |
| C=CCC(Nc1ccccc1)c1cccc(OC)c1OC (configuration not stated) | 0.99 | inactive |
| COc1ccc(CNC(=O)C2(CC3CC(c4ccccc4)=NO3)CCN(C(=O)c3cccc(O)c3)CC2)cc1 (configuration not stated) | 0.88 | inactive |
| CC1CCN(Cc2nc(-c3ccc(Cl)cc3)no2)CC1 | 0.99 | inactive |
| NC(=O)NC(=O)CSc1nc2cc([N+](=O)[O-])ccc2n1-c1cccc(C(F)(F)F)c1 | 0.9 | inactive |
| COc1ccc(N2C(=O)C3C(C2=O)C(C(=O)c2ccccc2)N2CCCC32)cc1 (configuration not stated) | 1.02 | inactive |
| Cc1ccccc1NC(=O)Nc1ccccc1N1CCCCC1 | 0.85 | inactive |
| CCCC[C@@H]1CN=C(N)N1CCc1cccc(F)c1 | 0.84 | inactive |
| C/C=C(/C)C(=O)O[C@@H]1c2cc3c(c4c2[C@@]2(CO4)C(=O)C(OC)=C(OC)C=C2C[C@@H](C)[C@H]1C)OCO3 | 0.75 | inactive |
| CC1Cc2ccccc2N1CC(=O)Nc1ccc(S(N)(=O)=O)cc1 (configuration not stated) | 1.03 | inactive |
| O=C(Nc1nnc(COc2ccccc2)s1)Nc1ccccc1F | 0.9 | inactive |
| COc1ccc(COCCN2CCN(S(=O)(=O)c3ccccc3)CCC2=O)cc1 | 0.895 | inactive |
| N/C(=N\OC(=O)CCn1cccc(C(F)(F)F)c1=O)c1ccc(OC(F)(F)F)cc1 | 0.99 | inactive |
| C=CC(COCc1ccccc1)N(Cc1ccccc1)S(=O)(=O)c1ccccc1Br (configuration not stated) | 1.29 | inactive |
| Cc1cc(C(=O)NNS(=O)(=O)c2ccccc2C(F)(F)F)nn1C(C)(C)C | 1 | inactive |
| CC1(C)S[C@@H]2[C@H](N=CN3CCCCCC3)C(=O)N2[C@H]1C(=O)O | 0.85 | inactive |
| CN(C)N=Nc1ccc2nc[nH]c2c1 | 1.29 | inactive |
| O=C(O)C1CCN(c2ccc([N+](=O)[O-])cc2[N+](=O)[O-])CC1 | 0.9 | inactive |

| Compound | fold increase | outcome |
| --- | --- | --- |
| CCOC(=O)c1ccc(NC(=O)c2nc[nH]c2C(=O)NCc2ccccc2)cc1 | 0.92 | inactive |
| CC(C)(C)Oc1ccccc1Nc1nc(NCCO)nc(N2CCCC2)n1 | 0.69 | inactive |
| CCOC(=O)C1Nc2ccc(C(F)(F)F)cc2C2C=CCC12 (configuration not stated) | 0.82 | inactive |
| O=[N+]([O-])c1ccc(N/N=C/c2ccccc2)cc1 | 1.08 | inactive |
| O=c1c2c3c(sc2n(CCN2CCCC2)c(=O)n1Cc1ccccc1)CCCCC3 | 0.84 | inactive |
| Cc1ccc(NC(=O)/C(=C/c2ccc([N+](=O)[O-])cc2)NC(=O)c2ccccc2)cc1 | 0.83 | inactive |
| COc1ccc2[nH]c(=S)cc(C)c2c1 | 1.08 | inactive |
| CCOC(=O)C1CCN(c2c(Nc3cc(C)cc(C)c3)c(=O)c2=O)CC1 | 0.95 | inactive |
| CC(NC(=S)Nc1ccccc1)C(c1cccs1)N1CCOCC1 (configuration not stated) | 1 | inactive |
| Cc1nc(-c2ccc(Cl)cc2)sc1C1(C)CC(c2ccc(Br)cc2)=NO1 (configuration not stated) | 0.87 | inactive |
| CCOC(=O)/C=C/c1ccc(C(F)(F)F)cc1S(=O)(=O)NC(C)(C)C | 0.67 | inactive |
| CC(C)n1c(=S)[nH]c2cc(C(F)(F)F)ccc21 | 1.02 | inactive |
| COc1cccc(Nc2nnc(SCC(=O)N3CC(=O)Nc4ccccc43)s2)c1 | 1 | inactive |
| CCc1nnc(SCc2cccc(F)c2)nc1CC | 1.19 | inactive |
| CC1(C)CC[C@]2(C(=O)O)CC[C@]3(C)C(=CCC4[C@@]5(C)CC[C@H](O)C(C)(C)C5[C@H](O)C[C@]43C)[C@@H]2C1 (some centres not stated) | 0.82 | inactive |
| COC(C[C@@H](O)C[C@@H](O)[C@H](C)OCc1ccccc1)OC | 1.01 | inactive |
| COC(=O)c1cc(=O)n(-c2c(Cl)cc(C(F)(F)F)cc2Cl)[nH]1 | 0.98 | inactive |
| S=c1[nH]nc(-c2cc(-c3ccccc3)n[nH]2)n1/N=C/c1c2ccccc2cc2ccccc12 | 0.83 | inactive |
| Cc1cc(C)nc(NC(=O)/C=C/c2ccc(Cl)cc2)n1 | 0.99 | inactive |
| S=C(NNC(=S)NC1CC2C=CC1C2)NC1CC2C=CC1C2 (configuration not stated) | 0.93 | inactive |
| CCCCN1C(N)=NC[C@@H]1CC1CCCCC1 | 0.8 | inactive |
| C=CCC1(C(=O)N(C)Cc2ccccc2)CCN(C(=O)OC(C)(C)C)CC1 | 0.96 | inactive |

| Compound | fold increase | outcome |
| --- | --- | --- |
| NC(=O)C1=C[C@@H](c2csc3ccccc23)C[C@@H](OCc2ccc(CO)cc2)O1 | 0.78 | inactive |
| COC(C[C@H](O)CC(=O)[C@@H](C)OCc1ccccc1)OC | 0.76 | inactive |
| CCCOc1ccc(Cl)cc1Nc1nc(NCCO)nc(N2CCCC2)n1 | 0.59 | inactive |
| CC1(c2nnc(-c3ccncc3)o2)CC(c2cccnc2)=NO1 (configuration not stated) | 0.69 | inactive |
| Cc1cc(Cl)ccc1NNC(=O)c1snnc1C | 1.06 | inactive |
| CCC1(CC)C(=O)C2=C3C1[C@H](C(=O)OC)C=C(C(=O)OC)C[C@H]3[C@H]1C(=O)N(Cc3ccccc3)C(=O)[C@H]1[C@H]2C (some centres not stated) | 0.96 | inactive |
| CCC(C)N1C(=S)SC(C)(C)C1N(O)C(=O)NC1CCCCC1 (configuration not stated) | 0.99 | inactive |
| NC(=O)CC(NC(=O)Cc1cccc2ccccc12)c1ccc(NCc2cc(F)ccc2F)c([N+](=O)[O-])c1 (configuration not stated) | 0.77 | inactive |
| CC1(C)C=Cc2c(ccc3c2OC[C@@H](c2ccc(O)cc2O)C3)O1 | 0.67 | inactive |
| Nc1nc(O)c(CC(=O)O)s1 | 1.21 | inactive |
| Clc1ccc2nc(-c3ccccc3)nc(C(Cl)Cl)c2c1 | 0.64 | inactive |
| CCCCN1C(N)=NC[C@@H]1Cc1ccccc1 | 0.87 | inactive |
| Cc1nnc(SC(C(=O)c2ccccc2)c2ccccc2)[nH]c1=O (configuration not stated) | 0.88 | inactive |
| CN1CCc2nc(SC(C(=O)O)c3ccccc3)c(C#N)c(-c3cccs3)c2C1 (configuration not stated) | 0.99 | inactive |
| C/C(=N\Nc1cccc(C(=O)O)c1)c1ccc2c(c1)Nc1ccccc1S2 | 1.22 | inactive |
| O=C(NCc1ccccc1)c1onc(CSc2ccncc2)c1C(=O)NCc1ccccc1 | 0.71 | inactive |
| O=C(N/N=C\c1cc(Br)c(Br)o1)C1COc2ccccc2O1 (configuration not stated) | 1.28 | inactive |
| CC(C)c1cc(CN2CCOCC2)cc(C(C)C)c1O | 1.06 | inactive |
| CC(C)=CCc1c(O)c(CC=C(C)C)c2occ(-c3ccc(O)cc3)c(=O)c2c1O | 0.74 | inactive |
| CN(C)CCCN(Cc1cc2cc3c(cc2[nH]c1=O)OCCO3)C(=O)NC1CCCCC1 | 0.89 | inactive |
| C/C(CC(C)C)=N\Oc1nc(C)cc(C)n1 | 0.9 | inactive |
| COc1ccc(Nc2cc(=O)n(-c3ccccc3)c3c2c(=O)n(C)c(=O)n3C)cc1 | 1.09 | inactive |

| Compound | fold increase | outcome |
| --- | --- | --- |
| NC(=O)C1=C[C@@H](c2ccc3c(c2)OCO3)C[C@@H](OCCCCO)O1 | 0.58 | inactive |
| O=C(NCC1CC1)c1onc(CSc2ccccc2)c1C(=O)NCC1CC1 | 1.02 | inactive |
| Cc1ccc(S(=O)(=O)N2CCN(C(=O)COC(=O)c3c(C)noc3C)CC2)c(C)c1 | 0.83 | inactive |
| COc1ccc(CN2CC[C@H]3C=CC[C@@H](C(=O)N4CCOCC4)[C@H]3C2=O)cc1OC | 0.78 | inactive |
| Brc1ccc(-c2n(-c3ccccn3)c3ccccc3[n+]2-c2ccccn2)cc1 | 1.03 | inactive |
| Cc1[nH]n(C)c(=O)c1N=Nc1ccc(S(C)(=O)=O)cc1 | 1.01 | inactive |
| O=C(CC(c1ccccc1)c1cc(Cl)ccc1O)NCCN1CCOCC1 (configuration not stated) | 0.85 | inactive |
| COC(=O)c1c(-c2ccsc2)oc2ccc(-c3cc(OC)c(OC)c(OC)c3)cc12 | 1.05 | inactive |
| Cc1cccc(NC(=O)c2ccc([N+](=O)[O-])o2)c1 | 0.66 | inactive |
| C=CC1C(OC2OC(CO)C(O)C(O)C2O)OC=C(C(=O)OC)C1CC1CC(=O)CC(CC(=O)CCc2ccc(O)cc2)O1 (configuration not stated) | 1.03 | inactive |
| O=C(N/N=C/c1cccc2cccnc12)[C@H]1C[C@@H]1c1ccccc1 | 0.97 | inactive |
| COCCn1c(SCC(=O)c2[nH]c(C)c(C(C)=O)c2C)nc2ccccc2c1=O | 0.86 | inactive |
| CC#CC[N+](C)(C)CCCCCC | 1.26 | inactive |
| O=C(NCc1ccccc1)C1=C[C@@H](c2ccccc2)C[C@@H](OCCCCO)O1 | 0.94 | inactive |
| O=C(COc1ccc([N+](=O)[O-])cc1Cl)Nn1cnnc1 | 0.85 | inactive |
| COc1ccc(/C=C/C(=O)Nc2ccc(C)cc2)cc1S(=O)(=O)N1CCOCC1 | 0.88 | inactive |
| CC1(C)S[C@@H]2[C@H](NC(=O)COc3ccccc3)C(=O)N2C1C(=O)OCc1ccccc1 (some centres not stated) | 0.86 | inactive |
| NC(=O)c1nnsc1-c1ccc(-c2snnc2C(N)=O)cc1 | 0.97 | inactive |
| O=[N+]([O-])C(=c1ccc2c(c1)N1C3=C(CCCC3)CC3CCCCC31N=2)[N+](=O)[O-] (configuration not stated) | 1.07 | inactive |
| Cc1ccc(-c2nc(SCC(=O)Nc3ccccc3OC(F)F)c3c(C)c(C(=O)O)sc3n2)cc1 | 0.92 | inactive |
